Values joined by “and” are separate entries in the source; they are usually repeats but may differ in a detail not shown here. Identical values can stand only once. A structure can be active in one record and inactive in another. Active and inactive are the calls of the source. How the source made its calls: active means hit-call score of the fitted dose curve at least 0.9, where 1 is the maximum; inactive means score below 0.9.
Assays:
[1] = ATG_DR4_LXR_CIS: Attagene CIS-FACTORIAL HepG2 Assay for human Liver X Receptor (LXR), DR4 submotif (AID 2282929); details: HepG2 Attagene DR4 cis-reporter, mRNA transcription; AC50: actives raise or lower the signal unless noted; outcome: actives raise or lower the signal unless noted
Summary of the method: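 Measures endogenous transcription factor activity via a DR4-driven reporter transcript in human HepG2 cells. Compounds incubated 24 h; mRNA quantified by RT-PCR and capillary electrophoresis, analysed as gain or loss of signal versus DMSO.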

[2] = target: Aryl hydrocarbon receptor (Homo sapiens) (UniProt P35869); test: ATG_Ahr_CIS: Attagene CIS-FACTORIAL HepG2 Assay for human Aryl Hydrocarbon Receptor (Ahr) (AID 2282930); details: HepG2 AhR cis-factorial reporter transcription; actives raise or lower the signal
Chain of Aryl hydrocarbon receptor (Homo sapiens) (P35869 whole entry, looked up): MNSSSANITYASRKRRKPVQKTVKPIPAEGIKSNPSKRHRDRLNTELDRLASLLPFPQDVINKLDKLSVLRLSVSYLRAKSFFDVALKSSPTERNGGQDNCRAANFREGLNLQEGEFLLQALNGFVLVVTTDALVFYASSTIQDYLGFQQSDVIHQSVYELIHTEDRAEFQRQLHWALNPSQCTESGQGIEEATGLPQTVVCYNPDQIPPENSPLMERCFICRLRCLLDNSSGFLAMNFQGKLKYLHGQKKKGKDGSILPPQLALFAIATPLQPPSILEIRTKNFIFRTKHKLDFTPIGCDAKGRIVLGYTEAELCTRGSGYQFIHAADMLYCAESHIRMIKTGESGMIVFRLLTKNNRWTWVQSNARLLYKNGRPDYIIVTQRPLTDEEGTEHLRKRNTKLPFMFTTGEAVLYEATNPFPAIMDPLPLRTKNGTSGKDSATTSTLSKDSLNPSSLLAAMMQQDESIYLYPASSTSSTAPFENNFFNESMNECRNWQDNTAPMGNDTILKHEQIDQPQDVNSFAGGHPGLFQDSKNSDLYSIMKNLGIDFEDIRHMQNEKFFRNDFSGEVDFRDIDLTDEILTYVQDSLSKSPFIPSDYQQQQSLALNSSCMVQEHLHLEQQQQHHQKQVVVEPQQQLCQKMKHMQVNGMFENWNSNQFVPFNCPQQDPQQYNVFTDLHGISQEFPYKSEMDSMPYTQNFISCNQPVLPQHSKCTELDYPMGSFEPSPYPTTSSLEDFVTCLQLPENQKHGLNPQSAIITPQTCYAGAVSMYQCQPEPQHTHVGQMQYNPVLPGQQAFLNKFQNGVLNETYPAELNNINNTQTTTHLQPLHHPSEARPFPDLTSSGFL
Summary of the method: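 Transient MRTU transfection of HepG2 → 24 h compound exposure → total RNA, oligo(dT) RT → PCR, 6-FAM extension, HpaI cut → CE fluorescence. DMSO = baseline; bidirectional curve fit.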

[3] = ATG_AP_1_CIS: Attagene CIS-FACTORIAL HepG2 Assay for human Activator Protein 1 (AP-1) (AID 2282931); details: HepG2 Attagene cis-factorial AP-1 reporter mRNA; actives raise or lower the signal
Summary of the method: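 Bidirectional concentration-response fitting against DMSO controls. Underlying signal: reporter mRNA from cis-promoter constructs in transiently transfected HepG2, measured after 24 h by RT-PCR and capillary electrophoresis.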

[4] = ATG_AP_2_CIS: Attagene CIS-FACTORIAL HepG2 Assay for human Activator Protein 2 (AP-2) (AID 2282932); details: HepG2 AP-2 cis-reporter, Attagene transcription factor profiling; AC50: actives raise or lower the signal unless noted; outcome: actives raise or lower the signal unless noted
Summary of the method: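 Endogenous transcription factor activity is reported through transfected multiplex reporter constructs in HepG2, after 24 h of compound exposure. Transcripts were quantified by RT-PCR and capillary electrophoresis of fluorescent fragments. Bidirectional fit against DMSO.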

[5] = ATG_BRE_CIS: Attagene CIS-FACTORIAL HepG2 Assay for human Bone Morphogenetic Protein (BMP) Response Element (BRE) (AID 2282933); details: HepG2 BMP response element reporter, Attagene transcription factor profiling; actives raise or lower the signal
Summary of the method: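 Multiplexed cis-reporter assay, HepG2, 24 h exposure. mRNA from reporter units quantified via RT-PCR/CE; DMSO baseline; bidirectional curve fit.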

[6] = target: Retinoic acid receptor alpha (Homo sapiens) (UniProt P10276); test: ATG_DR5_RAR_CIS: Attagene CIS-FACTORIAL HepG2 Assay for human Retinoic Acid Receptor Alpha (RARE), DR5 submotif (AID 2282934); details: HepG2 Attagene cis-factorial RARE DR5 reporter, mRNA; actives raise or lower the signal;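 on AC50: reporter responds to endogenous RAR alpha beta and gamma in HepG2 not RARA alone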
Chain of Retinoic acid receptor alpha (Homo sapiens) (P10276 whole entry, looked up): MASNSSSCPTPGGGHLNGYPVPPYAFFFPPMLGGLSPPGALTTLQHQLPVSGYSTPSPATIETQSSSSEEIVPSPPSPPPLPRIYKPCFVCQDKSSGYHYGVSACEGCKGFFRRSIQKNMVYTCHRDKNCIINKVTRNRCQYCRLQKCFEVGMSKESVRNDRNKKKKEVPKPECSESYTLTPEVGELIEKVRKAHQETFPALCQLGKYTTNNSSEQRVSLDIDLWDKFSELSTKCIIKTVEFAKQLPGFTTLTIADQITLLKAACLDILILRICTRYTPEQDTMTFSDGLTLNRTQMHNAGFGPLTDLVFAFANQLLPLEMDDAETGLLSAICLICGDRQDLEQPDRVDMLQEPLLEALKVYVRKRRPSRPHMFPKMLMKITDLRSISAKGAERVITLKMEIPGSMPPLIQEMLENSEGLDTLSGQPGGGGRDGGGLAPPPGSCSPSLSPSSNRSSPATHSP
Summary of the method: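 Transient MRTU transfection of HepG2; 24 h compound treatment; TriZol RNA, oligo(dT) RT, PCR, FAM labelling, capillary electrophoresis. Bidirectional fit vs DMSO. Endogenous TF activity at DR5 RARE.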

[7] = target: Transcription factor E2F1 (Homo sapiens) (UniProt Q01094); test: ATG_E2F_CIS: Attagene CIS-FACTORIAL HepG2 Assay for human E2F Transcription Factor 1 (AID 2282935); details: HepG2 Attagene cis-reporter, E2F reporter RNA transcripts; actives raise or lower the signal
Chain of Transcription factor E2F1 (Homo sapiens) (Q01094 whole entry, looked up): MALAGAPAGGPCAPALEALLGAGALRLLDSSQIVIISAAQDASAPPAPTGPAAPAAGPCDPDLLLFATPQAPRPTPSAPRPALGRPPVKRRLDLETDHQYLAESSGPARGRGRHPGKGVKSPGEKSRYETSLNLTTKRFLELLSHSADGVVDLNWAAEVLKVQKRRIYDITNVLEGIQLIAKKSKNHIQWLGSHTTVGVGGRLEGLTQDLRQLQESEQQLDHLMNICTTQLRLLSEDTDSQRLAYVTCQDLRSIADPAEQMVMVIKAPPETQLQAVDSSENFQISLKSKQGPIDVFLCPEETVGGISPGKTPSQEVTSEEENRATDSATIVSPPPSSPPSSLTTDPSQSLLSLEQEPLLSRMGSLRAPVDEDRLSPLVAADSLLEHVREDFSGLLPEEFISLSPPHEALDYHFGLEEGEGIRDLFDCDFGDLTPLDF
Summary of the method: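 Gain or loss of reporter transcript, fitted against DMSO, reflects E2F1-driven transcription. Transiently transfected HepG2 dosed 24 h before RNA isolation. Quantified by fluorescent RT-PCR products separated by capillary electrophoresis.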

[8] = ATG_E_Box_CIS: Attagene CIS-FACTORIAL HepG2 Assay for human Enhancer Box (E-box) (AID 2282936); details: HepG2 E-box cis-reporter transcription, actives raise or lower the signal
Summary of the method: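 E-box-driven reporter transcripts measured in transiently transfected HepG2 after 24 h exposure: RNA reverse-transcribed, PCR-amplified, fluorescently labelled, digested and resolved by capillary electrophoresis. Gain or loss relative to DMSO.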

[9] = ATG_M_61_CIS: Attagene CIS-FACTORIAL HepG2 Assay for M61 Transcription Factor (Internal Marker) (AID 2282937); details: HepG2 Attagene CIS-FACTORIAL M61 internal marker reporter; actives raise or lower the signal
Summary of the method: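 Fluorescence from labelled cDNA fragments, separated by capillary electrophoresis, quantifies reporter induction. HepG2 cells bearing transiently transfected cis-promoter MRTUs were incubated with test chemical for 24 h; DMSO defined baseline for gain/loss fitting.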

[10] = ATG_EGR_CIS: Attagene CIS-FACTORIAL HepG2 Assay for human Early Growth Response 1 (EGR1) (AID 2282938); details: HepG2 Attagene CIS-FACTORIAL EGR reporter mRNA; actives raise or lower the signal
Summary of the method: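 Cell-based multiplex transcription assay: HepG2 carrying transfected cis-element reporter units, 24 h chemical treatment. Fluorescence from capillary electrophoresis of RT-PCR products gives mRNA levels; fitting is bidirectional relative to DMSO.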

[11] = ATG_M_19_CIS: Attagene CIS-FACTORIAL HepG2 Assay for M19 Transcription Factor (Internal Marker) (AID 2282939); details: HepG2 Attagene CIS-FACTORIAL M19 internal marker reporter; actives raise or lower the signal
Summary of the method: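 Signals come from fluorescence of labelled reporter-specific PCR fragments resolved by capillary electrophoresis, following 24 h treatment of HepG2 cells transfected with cis-promoter reporter units; activity was fitted in both directions relative to DMSO.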

[12] = ATG_ERE_CIS: Attagene CIS-FACTORIAL HepG2 Assay for Estrogen Response Element (ERE) (AID 2282940); details: HepG2 ERE cis-reporter, Attagene RNA transcript; actives raise or lower the signal
Summary of the method: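 Fluorescence of capillary-separated, FAM-labelled reporter cDNA fragments indicates reporter mRNA levels in HepG2 cells exposed to chemicals for 24 h. Transient transfection with cis-regulated units; data fitted in both directions against DMSO.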

[13] = ATG_Ets_CIS: Attagene CIS-FACTORIAL HepG2 Assay for human Erythroblast Transformation Specific (ETS) (AID 2282941); details: HepG2 ETS cis-reporter transcription; AC50: actives raise or lower the signal unless noted; outcome: actives raise or lower the signal unless noted
Summary of the method: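 Bidirectional fit versus DMSO of reporter mRNA signal, detected by RT-PCR and capillary electrophoresis in HepG2 cells transiently transfected with cis-element reporters and dosed 24 h.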

[14] = target: Hepatocyte nuclear factor 3-beta (Homo sapiens) (UniProt Q9Y261); test: ATG_FoxA2_CIS: Attagene CIS-FACTORIAL HepG2 Assay for human Forkhead box A2 (FOXA2) (AID 2282942); details: HepG2 cis-reporter transcription factor activity, 24 h; actives raise or lower the signal
Chain of Hepatocyte nuclear factor 3-beta (Homo sapiens) (Q9Y261 whole entry, looked up): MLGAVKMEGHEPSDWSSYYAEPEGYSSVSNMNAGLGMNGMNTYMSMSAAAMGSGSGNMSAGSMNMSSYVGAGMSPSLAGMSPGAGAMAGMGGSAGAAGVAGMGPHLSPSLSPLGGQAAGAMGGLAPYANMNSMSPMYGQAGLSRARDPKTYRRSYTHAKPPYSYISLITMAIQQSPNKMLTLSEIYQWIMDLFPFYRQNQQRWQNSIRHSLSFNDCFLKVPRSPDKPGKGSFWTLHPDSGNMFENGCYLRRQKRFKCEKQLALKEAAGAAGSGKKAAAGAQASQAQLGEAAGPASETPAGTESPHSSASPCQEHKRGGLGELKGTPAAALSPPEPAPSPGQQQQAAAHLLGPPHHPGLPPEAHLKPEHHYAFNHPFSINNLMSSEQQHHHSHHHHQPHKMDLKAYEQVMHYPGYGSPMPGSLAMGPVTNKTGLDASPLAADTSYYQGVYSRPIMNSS
Summary of the method: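 In transiently transfected human HepG2 cells, promoter-driven reporter mRNA levels after 24 h chemical exposure are determined via RT-PCR with capillary electrophoresis. DMSO serves as baseline for bidirectional fitting.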

[15] = ATG_FoxO_CIS: Attagene CIS-FACTORIAL HepG2 Assay for human Forkhead box O (FoxO) (AID 2282943); details: HepG2 Attagene cis-reporter, FoxO element, mRNA; actives raise or lower the signal
Summary of the method: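 HepG2, transient MRTU transfection (cis element, endogenous TFs). Dose 24 h. TriZol RNA → oligo(dT) RT → PCR → 6-FAM primer extension → HpaI cut → CE. Gain/loss vs DMSO.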

[16] = ATG_GATA_CIS: Attagene CIS-FACTORIAL HepG2 Assay for human GATA Binding Protein (AID 2282944); details: HepG2 GATA cis-element reporter, Attagene multiplex mRNA; actives raise or lower the signal
Summary of the method: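 After transfecting HepG2 cells with multiple cis-regulated reporter units, chemicals are dosed for 24 h; isolated RNA undergoes RT-PCR and fluorescent labeling before capillary electrophoresis, with activity expressed against DMSO.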

[17] = target: Bile acid receptor (Homo sapiens) (UniProt Q96RI1); test: ATG_IR1_CIS: Attagene CIS-FACTORIAL HepG2 Assay for human Nuclear Receptor Subfamily 1 Group H Member 4 (NR1H4), IR1 submotif (AID 2282946); details: IR1 reporter transcription, actives raise or lower the signal
Chain of Bile acid receptor (Homo sapiens) (Q96RI1 whole entry, looked up): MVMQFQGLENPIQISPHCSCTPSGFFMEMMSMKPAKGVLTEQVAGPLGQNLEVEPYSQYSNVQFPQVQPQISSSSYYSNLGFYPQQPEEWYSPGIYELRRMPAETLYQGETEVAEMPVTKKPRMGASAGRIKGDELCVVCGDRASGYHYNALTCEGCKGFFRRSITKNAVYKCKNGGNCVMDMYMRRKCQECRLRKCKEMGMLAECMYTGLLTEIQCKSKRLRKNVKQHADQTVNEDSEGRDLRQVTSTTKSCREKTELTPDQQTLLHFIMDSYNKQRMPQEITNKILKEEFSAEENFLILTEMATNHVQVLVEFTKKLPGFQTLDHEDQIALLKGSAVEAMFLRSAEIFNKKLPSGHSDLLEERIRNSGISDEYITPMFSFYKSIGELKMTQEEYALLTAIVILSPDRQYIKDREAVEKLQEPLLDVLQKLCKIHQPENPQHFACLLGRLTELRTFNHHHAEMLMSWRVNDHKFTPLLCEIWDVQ
Summary of the method: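 HepG2 cells transiently transfected with multiplexed cis-element reporter units read endogenous transcription factor activity. After 24 h compound exposure, reporter mRNA was quantified by RT-PCR, fluorescent labelling, HpaI digestion and capillary electrophoresis; bidirectional fitting versus DMSO baseline.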

[18] = ATG_GRE_CIS: Attagene CIS-FACTORIAL HepG2 Assay for human Glucocorticoid Response Elements (GRE) (AID 2282947); details: HepG2 GRE cis-reporter, Attagene multiplex mRNA; AC50: actives raise or lower the signal unless noted; outcome: actives raise or lower the signal unless noted
Summary of the method: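 Reporter transcripts read by RT-PCR with capillary electrophoresis fluorescence after a 24 h chemical exposure of HepG2 cells transiently transfected with multiple cis-element reporter units. Gain or loss fitted against DMSO.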

[19] = ATG_GLI_CIS: Attagene CIS-FACTORIAL HepG2 Assay for human Zinc Finger Protein GLI1 (AID 2282945); details: HepG2, Attagene cis-factorial reporter mRNA, GLI element; actives raise or lower the signal
Summary of the method: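 Bidirectional curve fits relative to DMSO, using reporter mRNA levels from RT-PCR plus capillary electrophoresis. Cells were HepG2 transiently carrying cis-regulated reporter constructs, harvested 24 h after dosing.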

[20] = ATG_ISRE_CIS: Attagene CIS-FACTORIAL HepG2 Assay for human Interferon Regulatory Factor 1 (IRF1) binding to an Interferon-Stimulated Response Element (ISRE) (AID 2282948); details: HepG2 ISRE cis-reporter (Attagene), mRNA transcription readout; actives raise or lower the signal
Summary of the method: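 Uses HepG2 liver cells transfected with cis-regulated reporters and measures mRNA 24 h post-dosing through RT-PCR, primer-extension labelling and capillary electrophoresis, with DMSO as negative control.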

Measured: AC50

Brc1ccc(Oc2ccc(Br)cc2Br)cc1
not listed: [19] | [20]
inactive: all other assays above

O=C(OC(=O)C(F)(F)C(F)(F)F)C(F)(F)C(F)(F)F
inactive: all assays above

OCC1CCC(CO)CC1 (stereo not drawn)
active: [12] 23.2 µM
inactive: all other assays above

O=C(NO)c1ccccc1
active: [1] 26.6 µM [middle of 4 runs] | [2] 19 µM and 22.3 µM | [4] 63.6 µM and 59.8 µM | [5] 21 µM [middle of 4 runs] | [6] 13.7 µM [middle of 4 runs] | [8] 27.9 µM [middle of 4 runs] | [17] 10.8 µM and 19.5 µM
inactive: [2] | [4] | [7] | [9] | [10] | [11] | [13] | [14] | [16] | [19] | [17] | [18]

COc1cc(OC)nc(NC(=O)NS(=O)(=O)Nc2ccccc2C(=O)N(C)C)n1
inactive: all assays above

CC(=O)Nc1ccc(S(N)(=O)=O)cc1
not listed: [15]
inactive: all other assays above

C=Cc1ccc(O)c(OC)c1
not listed: [15] | [16] | [20]
inactive: all other assays above

— PubChem BioAssay (EPA / NIEHS)
